40 compounds from PubChem BioAssay (NCI) can be followed below.

About 83,000 compounds went through this panel and 20% of them were active in at least one assay; those are over-represented in the sample as a whole.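 For each line, cells grew in 96-well plates with the test compound present at a single concentration for 48 hours.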 A number with no mark means an inactive call. Active and inactive are the calls of the source.

For this test, the system named is SR leukemia. As to the kind of experiment: NCI-60 one-dose screen, 48 h (100 = growth as untreated, 0 = no growth, -100 = all killed). Particulars: 10 µM unless noted. On the procedure: Growth inhibition of the SR human tumor cell line is measured as a screen for anti-cancer activity. Cells are grown in 96 well plates and exposed to the test compound for 48 hours. Compounds are tested at a single concentration, which is 10^-5 M for most compounds. The reported endpoint is percent growth (GI% or GIPRCNT), where numbers from 0 - 100% represent growth inhibition, and numbers from -100% - 0 represent cell death. For example, a value of 40 represents 60% growth inhibition. A value of 0 means no net growth occurred over the course of the experiment. A value of -40 indicates 40% of cells at the beginning of the experiment died by the end of the experiment. A value of -100 means all cells are dead at the end of the experiment.
NCI-60 Human Tumor Cell Lines Screen was performed using the standard one-dose NCI protocol, which is described in more detail at https://dtp.cancer.gov/discovery_development/nci-60/default.htm.
Compounds with GIPRCNT values below 10 were considered active. Activity score was based on GIPRCNT using the following formula: […]
Score is 0 for GIPRCNT values of 100 or above, 50 for GIPRCNT values of 0, and 100 for GIPRCNT values of -100.
With `CC1SC(c2ccccc2O)N(NC(=O)CCC(=O)c2nc3ncccc3[nH]2)C1=O` (stereo not given), the growth is 109%.

`N#Cc1c(-c2ccccc2)nc2c(c(-c3ccccc3)nn2-c2ccccc2)c1-c1ccc(N2CCCCC2)cc1`: the growth was 114%.

Turning to `c1cc(OCCN2CCCCCC2)ccc1CNc1ccc2nc(CCC3CCCCC3)[nH]c2c1`, the growth is 26.1%.

Take `CS(=O)/C(C#N)=C\C=C\c1cccc(Cl)c1` (stereo not given): the growth is 6.39% (active).

Regarding `Cc1nc([P+](c2ccccc2)(c2ccccc2)c2ccccc2)c(N2CCCCC2)o1`, the growth was 20.3%.

For `Cc1ccc(NC(=O)c2cc3ccccc3cc2O)c(C)c1`, the growth is 76.8%.

Consider `COc1cc2ncnc(Nc3ccc(F)c(Cl)c3)c2cc1OCC(=O)N1CCOCC1`, for which the growth was 89.3%.

In the case of `COC(=O)c1c2c(c(C)[n+]([O-])c1C)C(=O)C(NCc1ccccc1)=CC2=O`, the growth is 61.4%.

Take `CCOC(=O)c1ccc[nH]1`: the growth is 94.8%.

In the case of `Cc1cc(C(=O)CCCC(=O)c2cc(C)c(O)c(C)c2)cc(C)c1O`, the growth was 81.9%.

Turning to `O=CN1N=C(c2cccc(Nc3ccnc4cc(Cl)ccc34)c2)CC1c1ccc(Cl)cc1` (stereo not given), the growth is 8.98% (active).

Take `CC12OC(CC(O)C1O)n1c3ccccc3c3c4c(c5c6ccccc6n2c5c31)C(=O)N(CCN1CCCC1)C4=O` (stereo not given): the growth was 2.44% (active).

With `Cc1cc(O)cc(-c2nn(C)cc2-c2cc(N3CCOCC3)nc(-c3cccnc3)n2)c1`, the growth is 15%.

Regarding `CSc1nc(-c2ccco2)c(C#N)c(=O)n1C`, the growth was 74.9%.

For the compound `COC12C=C/C(=C(/C(=O)OCc3csc(SC)n3)C(=O)CCCCCCCCC3(OC)C=C/C(=C(/C(=O)OCc4cnc(SC)s4)C(=O)CCCCCCCC1)O3)O2` (stereo not given), the growth is 1.64% (active).

In the case of `O=c1cc(-c2ccccc2)nc(SCc2nc3cc(Cl)c(Cl)cc3[nH]2)[nH]1`, the growth is 6.56% (active).

Regarding `CCC(C)(C)c1ccc(Nc2ccc(Nc3ccc(C(C)(C)CC)cc3)cc2)cc1`, the growth is 87.7%.

As for `Cc1ccc(OCCOCCOCCOCCOCCOc2ccc(C)n(O)c2=S)c(=S)n1O`, the growth was 4.81% (active).

On to `COc1ccc(C(=O)C/C(=C\c2ccc(O)c(OC)c2)C(=O)NN)cc1`, for which the growth was 26.9%.

As to `CCOC(=O)c1c(C)nc2ccccc2c1/C=C/c1ccc(F)cc1`, the growth was 56.3%.

As to `COc1ccc(C2C3=C(COC3=O)N(CCO)c3cc4c(cc32)OCO4)cc1OC` (stereo not given), the growth was 24.3%.

Consider `COc1ccc(N=C2NN=C(c3c[nH]c4ccccc34)CS2)cc1OC`, for which the growth was 93.6%.

For `CCN1CCN(CCNc2nccc(-c3c(-c4ccc(F)c(O)c4)nc4occn34)n2)S1(=O)=O`, the growth is 29.5%.

In the case of `CN(C)Cc1cc(C(C)(C)C)cc(Br)c1O`, the growth is 107%.

With `O=C(CN1C(=O)S/C(=C\C(Cl)=C\c2ccccc2)C1=O)NC1CCS(=O)(=O)C1` (stereo not given), the growth is 14.2%.

As for `CCCC(=O)NC(c1ccc2c(c1)OCO2)c1cc(Cl)c2cccnc2c1O` (stereo not given), the growth was 10.9%.

Regarding `C/C(=N\Nc1ccccc1)c1ccc(NC2=CC(=O)c3ccccc3C2=O)cc1`, the growth is 59.2%.

Regarding `Nc1cc(C(=O)O)cc(-n2c(O)c(C=C3N=c4ccccc4=N3)sc2=S)c1`, the growth was 121%.

Consider `COc1ccc(C2[C@@H](c3ccccc3)C(=O)N2c2cc(OC)c(OC)c(OC)c2)cc1F` (stereo not given in full), for which the growth was -6.55% (active).

On to `N#Cc1c(-c2ccccc2)cc(-c2ccccc2)n(CCCCC(=O)NO)c1=O`, for which the growth was 7.41% (active).

Take `Nc1cc(Br)cc2c1[nH]c(=O)c1ccccc12`: the growth was 90.7%.

Regarding `Cc1ccc(O)c(NC(=O)c2cccc(Nc3ccnc(C(F)(F)F)c3)c2)c1`, the growth is 39.8%.

For the compound `CCOC(=O)c1c(NC(=O)c2ccccc2)sc2c3c(ccc12)OCN(C)C3`, the growth is -39.6% (active).

Consider `O=C(/C=C/c1cccc(Oc2ccccc2)c1)c1ccc(Nc2nc(Nc3ccc(F)cc3)nc(Nc3ccc(Cl)cc3)n2)cc1`, for which the growth was -14.9% (active).

Regarding `C[C@@H]1NC(=O)[C@H](Cc2ccccc2)N(Cc2cccnc2)C1=O`, the growth was 96.9%.

`Nc1c(Cl)cc(/C=C2\C=Cc3ccccc32)cc1Cl`: the growth is 93.9%.

Turning to `C=CN(C(=O)N1CCN(c2cc3c(cc2F)c(=O)c(C(=O)O)cn3C2CC2)CC1)c1nc(-c2ccccc2)cs1`, the growth was 86.2%.

Regarding `COc1cc(-c2ccc[nH]2)[nH]c1/C=C1\N=C(C)C(CC(=O)OCC(C)(C)C)=C1C`, the growth was -54.2% (active).

As for `O=C(CSc1nnnn1-c1ccccc1)Nc1ccc(Oc2ccccc2)cc1`, the growth is 7.48% (active).

As to `N#Cc1ccc(/C=C/c2cn(-c3ccccc3)nc2-c2cccc([N+](=O)[O-])c2)cc1`, the growth was 66.5%.
